From PubChem BioAssay
The other results are listed elsewhere or left out. Active and inactive are the calls of the source.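 The calls were made as follows, unless noted: active = inhibition above the hit cutoff computed for the primary STAT3 screen (cut at about 44% in these data); inactive = the rest.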

How the values were obtained:
[1] = STAT3 reporter inhibitors, retest of hits, confirmation, U3A cells, luciferase, luminescence (AID 1265); settings: IL-6 STAT3 luciferase reporter, at 5.7 µM, active compounds read high, cell line lacks STAT1;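 also: 0% = IL-6 plus DMSO and 100% = IL-6 plus nifuroxazide control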
[2] = NF-kB reporter inhibitors in human cells, confirmation, counter-screen for STAT3 inhibitor project, cell-based, HEK293T, luciferase, TNF-alpha stimulus (AID 1308;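 active = inhibition above the mean of solvent-only control wells plus 3 SD, cutoff set per campaign, cut at about 13% in these data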;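 also: 0% = TNF-alpha with DMSO and 100% = TNF-alpha with MG high control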); settings: TNF-alpha induced, at 5.7 µM, active compounds read high
[3] = STAT1 reporter inhibitors, IFN-gamma induced, confirmation, counter-screen for STAT3 inhibitor project, cell-based, NIH 3T3, luciferase luminescence (AID 1317;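 active = inhibition above the mean plus 3 SD of solvent-only control wells, limit set per screening run, cut at about 16% in these data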;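 also: 0% = DMSO with IFN-gamma and 100% = nifuroxazide control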); settings: NIH 3T3 STAT1-luciferase reporter, at 5.7 µM, active compounds read high
[4] = STAT1 signaling activators, confirmation, cell-based, HTS, luciferase reporter (AID 1262;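 active = activation above a set limit carried over from the earlier primary STAT1 screen, cut at about 140% in these data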;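 also: simple ratio to median IFN-gamma plus DMSO wells so 0% means no light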); settings: NIH 3T3 STAT1-luciferase reporter, IFN-gamma potentiation, luminescence; at 5.7 µM; active compounds read high; 100% = IFN-gamma EC80 alone, no compound
[5] = NF-kB reporter activators, TNF-alpha stimulated, counter-screen for STAT1 activator project, cell-based, HEK293T, luciferase luminescence (AID 1306;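 active = activation above the mean of solvent-only control wells plus 3 SD, set per campaign, cut at about 130% in these data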;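 also: TNF-alpha given at a submaximal dose yielding about 80% of full reporter signal; values are well signal over median control so 100% means no change and 0% no light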); settings: at 5.7 µM, active compounds read high, 100% = TNF-alpha with vehicle only
[6] = target: Signal transducer and activator of transcription 3 (Homo sapiens) (UniProt P40763); assay: STAT3 reporter activation by STAT1 hits, confirmation, counter-screen for STAT1 activator project, U3A cells, luciferase, luminescence (AID 1316;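 active = activation above the solvent-only control well mean plus 3 SD, set per plate batch, cut at about 110% in these data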;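 also: 0% = no luminescence and 100% = median IL-6 plus DMSO wells; higher means more STAT3 reporter activation so hits are non-selective activators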); settings: IL-6, luminescence, at 5.7 µM, active compounds read high, 100 = IL-6 alone, no compound effect, cells lack STAT1
[7] = tested on: DAF-12 nuclear receptor (Heterodera glycines), GAL4-LBD fusion; assay: H. glycines DAF-12 receptor agonists, confirmation, cell-based, luminescence, HEK293, GAL4-LBD fusion (AID 743050;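 active = mean activation over triplicate wells above the hit cutoff derived from the earlier primary screen, cut at about 11% in these data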;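 also: 0% = DMSO low control and 100% = 2 mM sodium butyrate high control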); settings: HEK293 GAL4-hgDAF12 luciferase reporter, agonist mode; at 6.8 µM; active compounds read high; percent of butyrate response
[8] = target: Oxysterols receptor LXR-beta (Homo sapiens) (UniProt P55055); assay: LXR agonists, Gal4 luciferase reporter, confirmation, counter-screen for hgDAF-12 agonist project, cell-based, luminescence, HEK293, H. glycines campaign (AID 743051;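 active = mean activation of the triplicate above a set limit carried over from the primary screen, none filed active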); settings: 24 h, at 6.8 µM, active compounds read high
[9] = target: Neuropeptide Y receptor type 2 (Homo sapiens) (UniProt P49146); assay: NPY-Y2 potentiators or agonists, confirmation, cell-based (AID 1539; in the data active = activation above about 33%); settings: cell-based NPY-Y2 potentiator/agonist assay; at 3.6 µM; active compounds read high
[10] = target: Neuropeptide Y receptor type 1 (Homo sapiens) (UniProt P25929); assay: NPY-Y1 potentiators or agonists, counter-screen for NPY-Y2 potentiator project, cell-based, fluorescence (AID 1651; in the data active = activation above about 45%;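 also: cells stimulated with submaximal NPY then isoproterenol with phosphodiesterase inhibitor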); settings: Y1 HEK293-CNG cells, membrane potential fluorescence; at 3.6 µM; active compounds read high
[11] = target: Neuropeptide Y receptor type 1 (Homo sapiens) (UniProt P25929); assay: NPY-Y1 direct agonists, selectivity assay for NPY-Y2 potentiator project, cell-based, fluorescence (AID 1702;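 active = activation above the mean of DMSO-only control wells plus 3 SD, cut at about 18% in these data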;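 also: cells stimulated with 1 µM isoproterenol plus the PDE inhibitor Ro 20-1724; 0% = isoproterenol with DMSO and no NPY and 100% = 40 nM NPY; Y1 agonists lower the membrane potential dye signal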); settings: HEK293 Y1-CNGC, membrane potential fluorescence, agonism; at 3.6 µM; active compounds read high
[12] = CNGC cAMP sensor activity inhibitors, counter-screen for NPY-Y2 potentiator project, cell-based, HEK293-CNG parental, membrane potential fluorescence (AID 1703;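 active = inhibition above the control-well mean plus 3 SD of those wells, cut at about 22% in these data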;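 also: 0% = DMSO with isoproterenol and 100% = DMSO without isoproterenol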); settings: isoproterenol cAMP, at 3.6 µM, active compounds read high
[13] = target: Neuropeptide Y receptor type 2 (Homo sapiens) (UniProt P49146); assay: NPY-Y2 direct agonists, counter-screen for NPY-Y2 potentiator project, cell-based, fluorescence (AID 1710;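 active = activation above the mean of solvent-only control wells plus 3 SD, cut at about 10% in these data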;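 also: cells stimulated by isoproterenol with no NPY added so direct agonism is tested; 0% = DMSO with isoproterenol alone and 100% = NPY at EC100 plus isoproterenol; agonism lowers probe fluorescence through less cAMP and CNG channel opening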); settings: HEK293 Y2/CNGC cells, membrane potential fluorescence, agonist mode; at 3.6 µM; active compounds read high
[14] = KLF5 expression inhibitors, confirmation, DLD-1 cells, luminescence (AID 1834;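 active = inhibition above a set limit taken from the earlier primary screen, cut at about 63% in these data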;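 also: 0% = DMSO wells and 100% = LY294002 at 200 µM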); settings: DLD-1 KLF5 promoter firefly luciferase reporter, at 4 µM, active compounds read high
[15] = cytotoxicity in rat IEC-6 cells, cytotoxicity control for KLF5 inhibitor project, cell-based, luminescence, triplicate (AID 1905; in the data active = inhibition above about 23%;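 also: cells exposed to compounds for 48 hours before viability read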); settings: IEC-6 rat intestinal cells, viability luminescence; at 4 µM; active compounds read high
[16] = tested on: Fam108b (Abhd17b) serine hydrolase [Mus musculus]; assay: mouse Fam108b serine hydrolase inhibitors, confirmation, counter-screen for RBBP9 inhibitor project, biochemical, fluorescence polarization, triplicate (AID 1978;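 active = inhibition above a limit from the primary screen, the mean over all compounds plus 3 SD, cut at about 19% in these data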;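 also: 0% = median of active Fam108b wells and 100% = catalytically dead S170A mutant; inhibitors free the probe so polarization falls as inhibition rises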); settings: recombinant Fam108b, FP-Rh probe fluorescence polarization; at 9.51 µM; active compounds read high
[17] = target: Protein phosphatase methylesterase 1 (Homo sapiens) (UniProt Q9Y570); assay: PME-1 inhibitor activity retest, confirmation, biochemical, fluorescence polarization, FP-Rh probe, triplicate (AID 2171;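 active = inhibition above the hit cutoff set in the earlier primary screen, cut at about 27% in these data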;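 also: 0% = enzyme with DMSO and 100% = wells lacking PME-1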); settings: recombinant PME-1, FP-Rh probe fluorescence polarization; at 5.9 µM; active compounds read high
[18] = target: Photoreceptor-specific nuclear receptor (Homo sapiens) (UniProt Q9Y5X4); assay: NR2E3 agonist confirmation in cells, cell-based, luminescence, CHO-S two-hybrid (AID 624378;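 active = average inhibition above a cutoff equal to the mean inhibition of all tested compounds plus one SD, cut at about 70% in these data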;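 also: 0% = DMSO in NR2E3 cells and 100% = DMSO in cells lacking NR2E3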); settings: CHO-S mammalian two-hybrid NR2E3-NCOR, luciferase luminescence; at 3.98 µM; active compounds read high
[19] = growth loss of phage-infected RecBCD+ E. coli, confirmation, RecBCD inhibitor project, absorbance, E. coli V66, T4 gene 2 phage (AID 651982;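 active = mean inhibition over triplicates exceeding the hit threshold derived in the original primary screen, cut at about 11% in these data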); settings: E. coli V66 + T4 2- phage, growth OD; at 11.9 µM; active compounds read high
[20] = E. coli viability inhibition, counter-screen for RecBCD inhibitor project, absorbance, high throughput (AID 651983; in the data active = inhibition above about 20%;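 also: E. coli strain V66 grown with compound alone and no phage infection; 0% = bacteria with DMSO vehicle only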); settings: absorbance (OD) growth, at 11.9 µM, active compounds read high
[21] = growth loss of phage-infected AddAB-carrying E. coli, confirmation, counter-screen for RecBCD inhibitor project, absorbance, E. coli V3065, T4 phage (AID 651984;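 active = mean inhibition above the solvent-only control wells' mean plus 3 SD, cut at about 22% in these data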;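 also: higher means less bacterial growth from phage killing when AddAB is blocked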); settings: E. coli expressing H. pylori AddAB + T4 phage, OD growth; at 11.9 µM; active compounds read high; gene 2 mutant T4, recBCD-deleted host
[22] = tested on: transactivating tegument protein VP16 (Human herpesvirus 1); assay: VP16 transactivation reporter inhibitors, counter-screen for SRC2 inhibitor project, cell-based, luminescence, single concentration (AID 652007; in the data active = inhibition above about 36%); settings: cell-based VP16 transactivation luciferase reporter, at 8.9 µM, active compounds read high
[23] = target: Nuclear receptor coactivator 2 (Homo sapiens) (UniProt Q15596); assay: SRC2 coactivator transcriptional activity inhibitors, confirmation, cell-based, luminescence, HEK293, triplicate (AID 652008;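 active = mean inhibition above 46.5%, the solvent-only control mean plus 3 SD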;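 also: 0% = DMSO-treated cells and 100% = Gossypol at 36 µM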); settings: HEK293 GAL4-SRC2 luciferase reporter, at 8.9 µM, active compounds read high
Chain of Nuclear receptor coactivator 2 (Homo sapiens) (Q15596 whole entry, looked up, the tested form may be a part): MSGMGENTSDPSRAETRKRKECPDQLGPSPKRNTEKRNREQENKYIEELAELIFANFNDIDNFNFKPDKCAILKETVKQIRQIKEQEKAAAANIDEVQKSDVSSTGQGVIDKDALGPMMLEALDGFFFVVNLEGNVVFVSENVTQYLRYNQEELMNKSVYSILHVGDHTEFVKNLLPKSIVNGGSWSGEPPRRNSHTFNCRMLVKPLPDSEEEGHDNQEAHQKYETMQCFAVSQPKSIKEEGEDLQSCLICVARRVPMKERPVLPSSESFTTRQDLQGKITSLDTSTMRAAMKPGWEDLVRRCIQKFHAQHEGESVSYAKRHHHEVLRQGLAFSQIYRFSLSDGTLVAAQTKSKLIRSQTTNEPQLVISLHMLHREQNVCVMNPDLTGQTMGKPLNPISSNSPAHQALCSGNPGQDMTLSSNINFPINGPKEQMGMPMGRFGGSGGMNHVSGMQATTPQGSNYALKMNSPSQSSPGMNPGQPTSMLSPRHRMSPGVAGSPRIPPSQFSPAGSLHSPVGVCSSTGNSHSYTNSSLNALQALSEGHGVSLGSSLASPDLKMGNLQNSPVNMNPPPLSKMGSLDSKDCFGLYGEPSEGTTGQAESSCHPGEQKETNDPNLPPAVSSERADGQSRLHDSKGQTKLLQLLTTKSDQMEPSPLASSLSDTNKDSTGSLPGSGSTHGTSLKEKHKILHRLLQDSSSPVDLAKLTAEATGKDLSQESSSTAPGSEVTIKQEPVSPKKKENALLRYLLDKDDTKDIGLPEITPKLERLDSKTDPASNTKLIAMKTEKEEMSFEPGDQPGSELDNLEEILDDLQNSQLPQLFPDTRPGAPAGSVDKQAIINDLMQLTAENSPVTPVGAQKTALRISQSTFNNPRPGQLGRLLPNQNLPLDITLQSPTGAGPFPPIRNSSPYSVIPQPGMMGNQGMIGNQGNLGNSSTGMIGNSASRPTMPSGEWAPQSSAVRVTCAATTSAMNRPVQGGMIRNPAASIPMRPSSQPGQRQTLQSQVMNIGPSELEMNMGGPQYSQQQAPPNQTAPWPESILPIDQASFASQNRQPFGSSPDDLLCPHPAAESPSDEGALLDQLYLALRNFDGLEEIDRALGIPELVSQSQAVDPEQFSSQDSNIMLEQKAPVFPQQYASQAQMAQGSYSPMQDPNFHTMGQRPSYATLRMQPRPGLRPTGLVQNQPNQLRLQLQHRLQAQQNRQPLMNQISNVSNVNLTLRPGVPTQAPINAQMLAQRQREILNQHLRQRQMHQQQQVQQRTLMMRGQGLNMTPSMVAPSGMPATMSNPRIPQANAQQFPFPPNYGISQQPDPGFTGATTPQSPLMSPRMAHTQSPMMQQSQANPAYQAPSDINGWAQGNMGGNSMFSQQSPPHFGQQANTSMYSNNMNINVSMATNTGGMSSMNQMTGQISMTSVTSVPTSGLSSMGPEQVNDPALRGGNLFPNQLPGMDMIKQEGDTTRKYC

Chain of Neuropeptide Y receptor type 1 (Homo sapiens) (P25929 whole entry, looked up): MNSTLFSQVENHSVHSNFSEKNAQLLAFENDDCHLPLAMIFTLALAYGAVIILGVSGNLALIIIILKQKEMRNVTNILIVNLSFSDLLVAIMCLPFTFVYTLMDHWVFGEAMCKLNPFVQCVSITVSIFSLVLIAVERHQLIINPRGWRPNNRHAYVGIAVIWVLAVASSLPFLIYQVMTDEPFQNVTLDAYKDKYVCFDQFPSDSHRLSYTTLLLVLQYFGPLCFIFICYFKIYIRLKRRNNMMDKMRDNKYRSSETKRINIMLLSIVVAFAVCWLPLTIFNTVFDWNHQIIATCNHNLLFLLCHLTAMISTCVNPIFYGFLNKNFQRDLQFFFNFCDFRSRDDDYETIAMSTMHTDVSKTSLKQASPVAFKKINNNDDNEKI
Chain of Neuropeptide Y receptor type 2 (Homo sapiens) (P49146 whole entry, looked up): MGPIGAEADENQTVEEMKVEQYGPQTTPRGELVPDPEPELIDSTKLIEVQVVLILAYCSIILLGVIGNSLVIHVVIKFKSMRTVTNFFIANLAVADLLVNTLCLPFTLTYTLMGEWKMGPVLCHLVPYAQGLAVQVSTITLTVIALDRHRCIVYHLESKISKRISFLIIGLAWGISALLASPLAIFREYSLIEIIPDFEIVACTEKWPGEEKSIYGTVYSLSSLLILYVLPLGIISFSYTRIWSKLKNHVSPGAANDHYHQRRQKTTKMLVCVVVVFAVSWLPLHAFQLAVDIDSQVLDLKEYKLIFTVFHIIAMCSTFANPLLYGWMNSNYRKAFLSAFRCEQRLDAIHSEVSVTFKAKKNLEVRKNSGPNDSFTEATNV
Chain of Oxysterols receptor LXR-beta (Homo sapiens) (P55055 whole entry, looked up, the tested form may be a part): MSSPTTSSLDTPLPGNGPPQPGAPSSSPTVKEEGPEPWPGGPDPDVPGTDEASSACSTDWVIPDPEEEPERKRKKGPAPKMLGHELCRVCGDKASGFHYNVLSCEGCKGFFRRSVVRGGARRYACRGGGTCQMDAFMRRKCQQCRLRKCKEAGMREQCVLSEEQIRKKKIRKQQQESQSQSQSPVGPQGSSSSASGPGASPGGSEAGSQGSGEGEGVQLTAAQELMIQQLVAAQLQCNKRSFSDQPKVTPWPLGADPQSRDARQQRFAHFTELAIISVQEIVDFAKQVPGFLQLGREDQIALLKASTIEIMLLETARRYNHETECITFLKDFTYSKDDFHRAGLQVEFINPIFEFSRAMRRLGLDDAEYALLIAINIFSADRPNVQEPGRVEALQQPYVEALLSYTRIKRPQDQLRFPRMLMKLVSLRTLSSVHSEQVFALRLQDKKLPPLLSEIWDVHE
Chain of Photoreceptor-specific nuclear receptor (Homo sapiens) (Q9Y5X4 whole entry, looked up): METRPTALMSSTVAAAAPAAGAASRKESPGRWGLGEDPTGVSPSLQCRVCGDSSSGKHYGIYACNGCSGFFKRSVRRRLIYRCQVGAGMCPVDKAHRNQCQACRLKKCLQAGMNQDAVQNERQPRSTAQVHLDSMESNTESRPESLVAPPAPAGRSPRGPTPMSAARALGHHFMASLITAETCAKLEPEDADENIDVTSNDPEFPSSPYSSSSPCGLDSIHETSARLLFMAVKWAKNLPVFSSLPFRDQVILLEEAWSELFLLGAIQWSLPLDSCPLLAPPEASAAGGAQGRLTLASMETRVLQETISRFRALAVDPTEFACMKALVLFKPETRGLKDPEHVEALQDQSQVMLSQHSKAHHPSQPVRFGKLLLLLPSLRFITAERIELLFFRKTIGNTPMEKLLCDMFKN
Chain of Protein phosphatase methylesterase 1 (Homo sapiens) (Q9Y570 whole entry, looked up): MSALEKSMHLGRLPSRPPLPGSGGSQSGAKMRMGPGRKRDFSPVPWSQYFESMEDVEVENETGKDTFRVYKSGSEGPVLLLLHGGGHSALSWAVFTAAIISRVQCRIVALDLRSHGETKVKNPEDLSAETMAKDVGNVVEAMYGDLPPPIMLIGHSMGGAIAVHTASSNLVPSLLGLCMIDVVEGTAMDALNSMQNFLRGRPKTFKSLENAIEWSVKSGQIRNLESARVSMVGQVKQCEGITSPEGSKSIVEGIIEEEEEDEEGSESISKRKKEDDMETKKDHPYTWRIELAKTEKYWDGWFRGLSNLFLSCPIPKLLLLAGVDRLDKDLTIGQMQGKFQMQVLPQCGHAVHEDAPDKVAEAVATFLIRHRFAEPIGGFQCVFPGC

c1ccc(-c2noc(-c3cccs3)n2)nc1
inactive: inhibition [1] 27.6% | inhibition [2] -12.9% | inhibition [3] -54.9%

COc1ccc(NS(=O)(=O)c2ccc(NC(C)=O)cc2)cc1OC
inactive: inhibition [1] 26.4% | inhibition [2] 5.93%
active: inhibition [3] 17.1%

Cc1ccc2nc(-c3ccc(NC(=O)CN(C)S(=O)(=O)c4ccccc4)cc3)sc2c1
inactive: inhibition [1] 20.1% | inhibition [2] -18.5% | inhibition [3] -90.5%

CC(=O)c1sc(N/N=C/c2ccc(C(C)C)cc2)nc1C
inactive: activation (% of control) [6] 110% | activation [8] 0.5%
active: activation (% of control) [4] 187% | activation (% of control) [5] 133% | activation [7] 11.8%

O=c1c2c(nc3n1CCCCC3)sc1c(O)cccc12
inactive: inhibition [2] -0.37% | inhibition [3] 3.33%
active: inhibition [1] 45.2%

Oc1c(Cl)cc(Cl)c(Cl)c1Cc1c(O)c(Cl)cc(Cl)c1Cl
inactive: activation [9] 24.1% | activation [10] 3.71% | activation [11] 14.9% | inhibition [12] 15.6% | inhibition [17] 10.2% | inhibition [20] 11.5% | inhibition [21] 2.09%
active: inhibition [1] 46.3% | inhibition [2] 20.9% | inhibition [3] 41% | activation [13] 24.1% | inhibition [14] 88% | inhibition [15] 31.1% | inhibition [16] 47.1% | inhibition [18] 98.9% | inhibition [19] 11.6%

CC(C)C[C@@H](N)c1nnc(SCC(=O)c2ccc(Cl)cc2)o1
inactive: inhibition [1] 36.7% | inhibition [2] 10.9% | inhibition [3] 9.47%

Cc1ccc(-n2ncc3c(N4CCN(c5ccc(F)cc5)CC4)ncnc32)c(C)c1
active: inhibition [1] 46.6% | inhibition [2] 22.4%
inactive: inhibition [3] 14.9%

O=C(Nc1ccc(NC(=O)c2cccs2)cn1)c1ccco1
inactive: inhibition [1] 20.3% | inhibition [2] -29.5% | inhibition [3] -92.3%

CN(C)c1ccnc2sc(C(=O)c3ccccc3)c(N)c12
active: activation (% of control) [4] 188% | activation [7] 14.2%
inactive: activation (% of control) [5] 126% | activation (% of control) [6] 109% | activation [8] 0.47%

O=C(Nc1cccnc1)c1noc2c1CCCCC2
inactive: inhibition [1] 16.7% | inhibition [2] -24.9% | inhibition [3] -46.6%

CCN(CC)c1ccc(/C=N/Nc2nc(C)cc(=O)[nH]2)cc1
inactive: inhibition [1] 37.2% | inhibition [2] -2% | inhibition [3] -4.6%

COc1ccc(C2=Nc3cc(C)ccc3OC2)cc1
inactive: inhibition [1] 19.3% | inhibition [2] -18.5% | inhibition [3] -114%

CN(C)S(=O)(=O)c1ccc(NC(=O)COC(=O)c2n[nH]c3ccccc23)cc1
inactive: inhibition [1] 38.2% | inhibition [2] 1.2% | inhibition [3] 8.4% | activation [9] -2.42% | activation [10] -36% | activation [11] -29.4% | inhibition [12] -6.29% | activation [13] 4.88% | inhibition [22] -4.93% | inhibition [23] 16%
